# aDG glyco up = alpha-DG glycosylation activation. Pro5-aDG cells, alpha-DG glycosylation AlphaScreen (IIH6); 0% Pro5, 100% B10-LARGE cell signal. activation, % at 10 µM. 360,000 tested, 0.22% active. AID 624168;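 active = activation of at least 8% versus controls, or a plate z-score of at least 8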;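 note: Pro5 are CHO cells carrying HIG-tagged alpha-DG that lacks glycosylation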
# SUMO Mot1 rescue = SUMOylation pathway inhibition by Mot1-301 growth rescue. AID 2716. growth rescue, % at 18.8 µM. S. cerevisiae Mot1-301 growth rescue, ATP luminescence, 38.5C; percent above DMSO median, 100 means doubled. 320,000 tested, 1% active;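 active = every valid replicate shows activation above 250% relative to neutral control wells; inactive = the rest, any valid replicate at or below 250%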
# FAS TE block = inhibitors of human fatty acid synthase thioesterase domain; 360,000 tested, 0.67% active; recombinant FAS-TE, OMFH fluorogenic substrate, fluorescence endpoint; P49327; inhibition, % at 15 µM; AID 602261;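 active = compounds whose normalised, plate-corrected inhibition of enzyme fluorescence in the single-dose primary screen is 50% or more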
# Cardio protect = protects H9c2 cardiomyocytes from peroxide injury. H2O2 injury protection, ATPLite, 2 h. AID 588492. protection from H2O2 cell death, % at 20 µM. 360,000 tested, 0.63% active;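 active = compounds giving at least 50% protection of heart cells from peroxide-induced death in the single-dose screen, raw or plate-pattern-corrected value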
# Yeast superoxide = caloric restriction mimetics inhibiting age-related superoxide in yeast. AID 2690. superoxide response (% of plate mean), % at 10 µM. 330,000 tested, 0.18% active. S. cerevisiae aged cells, superoxide DHE fluorescence; active compounds read low;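 active = superoxide response under a set limit, about three screen SD below normal, cut at about 65% in these data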;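 note: yeast aged for seven days with compound at 30 °C before DHE staining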
# MPTP block = inhibitors of mitochondrial permeability transition pore; inhibition, % at 10 µM; 360,000 tested, 1.4% active; isolated mouse mitochondria, Ca2+ swelling absorbance, 30 min;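 active = inhibition of 50% or more, scaled per plate between neutral and stimulator controls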
# MPTP counter = membrane potential counter-screen of mitochondrial pore inhibitors. shares compounds with MPTP block. isolated mitochondria, Rhodamine 123 fluorescence. inhibition, % at 10 µM. 5,000 tested, 78% active; in the data active = inhibition above about 22%
# MPTP abs DR = MPTP inhibition, dose response swelling confirmation. isolated mitochondria swelling, absorbance. 780 tested, 58% active. shares compounds with MPTP block. AID 651561. IC50, µM; in the data active = IC50 below about 20 µM
# MPTP cs DR = counter-screen for mitochondrial permeability transition pore inhibitors, dose response; shares compounds with MPTP block; isolated mitochondria counterscreen, fluorescence read-out; IC50, µM; 780 tested, 49% active; in the data active = IC50 below about 80 µM
# A number is an active result; - = inactive; . = no result given. Sampled rows, rich in hits. Any-hit rate of the full collection: about 3.8%.
SMILES,aDG glyco up,SUMO Mot1 rescue,FAS TE block,Cardio protect,Yeast superoxide,MPTP block,MPTP counter,others
Cc1cc(/C=C2\SC(=S)N(C)C2=O)c(C)n1-c1ccccc1O,-,-,-,-,-,92,67,
O=C(NCc1ccccc1)c1cc(C2CCCCN2C(=O)c2ccc(Cl)cc2)on1 (stereo not given),-,.,-,-,.,-,.,
CSc1c(CC(=O)Nc2ccccc2)n(C)c2ccccc12,-,-,-,-,-,-,.,
CC(Oc1ccc(S(=O)(=O)N2CCCC2)cc1[N+](=O)[O-])C(=O)NC1(C#N)CCCCC1 (stereo not given),-,-,-,-,-,-,.,
CC(=O)N1c2ccc(S(=O)(=O)NCC3CCC(C(=O)NC4CCCCC4)CC3)cc2CC1C (stereo not given),-,-,-,-,-,-,.,
Cc1ccc(NC(=S)Nc2ccc(OC(F)F)c(Cl)c2)cc1Cl,-,-,-,-,-,94.7,91.7,
S=C(Nc1ccc(Br)cc1)NC1CCCC1,-,-,-,-,-,95.0,97.3,
C=CCC[C@@H](Cc1ccc(F)cc1)C(=O)OC[C@@H](Cc1c[nH]c2ccccc12)NC(=O)[C@@H](CC=C)CC(=O)NCCO,-,.,-,-,-,-,.,
Cc1nn(-c2ccccc2)nc1C(=O)Nc1nnc(C(F)(F)F)s1,-,-,-,-,-,72.7,79.3,
O=C(OCc1ccccc1Cl)C1CC(=O)N(Cc2ccco2)C1 (stereo not given),-,-,-,-,-,-,.,
O=C1NC(=S)/C(=C\c2ccc(-c3ccccc3Cl)o2)S1,-,-,-,-,-,91.3,37.4,
CN(CC/C=C1/c2ccccc2CSc2ccccc21)CCCO,-,-,-,-,-,-,.,
Cc1c(NS(=O)(=O)c2ccc(Br)cc2)c(=O)n(-c2ccccc2)n1C,-,-,-,-,-,-,.,
CCc1ccccc1NC(=O)CN1CCN(C(=O)CNC(=O)c2ccc(N3CCCC3=O)cc2)CC1,-,-,-,-,-,-,.,
COc1ccc(NC(=O)c2cnn3c(C(F)(F)F)cc(-c4ccco4)nc23)cc1OC,-,-,-,-,-,-,.,
CCCCOc1ccc(C(=O)Nc2ccncc2)cc1,-,-,-,-,-,101.5,110.7,
CSc1ccc(NC(=O)NCCCN2CCN(c3ccccc3F)CC2)cc1,-,-,-,-,-,62.5,-,MPTP abs DR=-;MPTP cs DR=29.1
O=C(Nc1nnc(C(F)(F)F)s1)C1COc2ccccc2O1 (stereo not given),-,-,-,-,-,83.6,77.7,
CCN(CC)S(=O)(=O)c1ccc(/C=C/C(=O)Nc2cccc(F)c2)cc1,-,-,-,-,-,-,.,
CN1CCN(CCC(=O)Nc2ccccc2Cl)CC1,-,-,-,-,-,-,.,
CC(=O)c1cccc(-c2ccnc3c2CC(C(=O)Nc2cccc(C(F)(F)F)c2)O3)c1 (stereo not given),-,.,-,-,.,-,.,
O=c1oc2ccccc2c(Nc2ccc3ccccc3c2)c1[N+](=O)[O-],-,-,-,-,-,62,78,
C=CCn1c(SCc2c(C)noc2C)nc2cc(C(=O)O)ccc2c1=O,-,-,-,-,-,-,.,
O=C(Nc1ccc(Cl)c(Cl)c1)Nc1nccs1,-,-,-,-,-,87.2,68.3,
O=C(NNC(=S)Nc1cccc(Cl)c1)c1ccccc1OC(F)F,-,-,-,-,-,86.5,90.0,
SMILES,aDG glyco up,SUMO Mot1 rescue,FAS TE block,Cardio protect,Yeast superoxide,MPTP block,MPTP counter,others
O=C(NCCN1CCN(c2ccc([N+](=O)[O-])cc2)CC1)NCc1ccccc1,-,-,-,-,-,65.3,76.4,
Cc1ccc(-c2csc3ncnc(NS(=O)(=O)c4ccc(Cl)cc4)c23)cc1,-,-,-,-,-,85,63,
COc1ccc(C(=O)NC(=S)NNC(=O)c2cnccn2)cc1,-,-,-,-,-,-,.,
COC(=O)C1=C(C)N(Cc2ccccc2)C(=NCc2cccc(C(F)(F)F)c2)N[C@H]1c1cccc(C(F)(F)F)c1,-,-,-,-,-,88.1,-,
COc1ccc(OC)c(NC(=O)Cc2coc3ccc(C)cc23)c1,-,-,-,-,-,-,.,
CC1(C)COC(c2cc3c(cc2Br)OCO3)OC1,-,.,-,-,.,-,.,
O=C1[C@@H]2Cc3c([nH]c4ccccc34)C(c3ccc([N+](=O)[O-])cc3)N2C(=O)CN1C1CC1 (stereo not given in full),-,-,-,-,-,-,.,
CC1=CN2C(=N)/C(=C/c3ccc(Sc4ccc(Cl)cc4)o3)C(=O)N=C2S1,-,-,-,-,-,58.2,41.5,
Cn1c2ccccc2c(=O)c2ccc(C#CC3(O)CCCCC3)cc21,-,-,-,-,-,-,.,
O=C(Nc1nc(-c2ccccc2)cs1)c1ccccc1NS(=O)(=O)c1ccc(F)cc1,-,-,-,-,-,93.1,34.7,
Cc1cccc(Nc2nnc(SCc3cn4ccsc4n3)s2)c1,-,-,-,-,-,76.0,-,MPTP abs DR=-;MPTP cs DR=-
S=C(NCCc1ccccc1)Nc1ccc(Br)cc1,-,-,-,-,-,97.5,92.3,
Cc1nnc(SCC(=O)Nc2ncc(Cl)cc2Cl)n1Cc1ccccc1,-,.,-,-,-,-,.,
Cc1cc(C)cc(CC(=O)N2CCC2(C)C(=O)NS(=O)(=O)c2ccc(C#N)cc2)c1 (stereo not given),-,.,-,-,.,-,.,
S=C(Nc1ccc(Oc2ccccc2)cc1)NC1CCCC1,-,-,-,-,-,86.6,83.9,
O=C(Nc1csc([N+](=O)[O-])c1)Nc1ccccc1Cl,-,-,-,-,-,88.8,80.5,
FC(F)(F)Oc1ccccc1C(c1nnnn1Cc1ccccc1)N1CCN(C/C=C/c2ccccc2)CC1 (stereo not given),-,.,-,-,.,-,.,
CCN(CC)CCOc1ccc(/C(=C(\Cl)c2ccccc2)c2ccccc2)cc1,-,-,-,-,-,104.0,-,
CCc1ccc(NC(=O)C2(c3ccccc3)CC2(Cl)Cl)cc1 (stereo not given),-,-,-,-,-,53.4,71.8,
Cc1cc(NC(=O)Nc2ccccc2F)ccc1Br,-,-,-,-,-,84.1,90.6,
Cc1ccc(/C=C2/SC(=S)N(c3ccc(S(=O)(=O)Nc4nccs4)cc3)C2=O)cc1,-,-,-,-,-,95.7,74.6,
O=C1CCCN2N=C(SCC(=O)Nc3cccc(F)c3)SC2=N1,-,-,-,-,-,50.1,-,MPTP abs DR=-;MPTP cs DR=38.4
CCOC(=O)c1cnn(C)c1NC(=O)c1ccc(Cl)cc1Cl,-,-,-,-,-,-,.,
Cc1cc(/C=C2\SC(=S)N(C)C2=O)c(C)n1-c1ccc(O)cc1,-,-,-,-,-,-,.,
